{"source": "PubChem BioAssay", "key": {"[1]": {"test": "viability loss in pontine glioma line – cell-based, SU-DIPG-XXV, MIPE5.0, CellTiter-Glo, qHTS, dose response (AID 1347065; cut-off not given, nearly all actives have AC50 up to about 26 µM;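 note: cells exposed to compound for 48 hours before ATP readout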)", "conditions": "CellTiter-Glo ATP luminescence"}, "[2]": {"test": "JHH-DIPG-1 glioma cell viability, MIPE5.0 library, CellTiter-Glo luminescence, qHTS (AID 1347067; cut-off not given, nearly all actives have AC50 up to about 26 µM;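 note: cells exposed to compound for 48 hours before readout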)", "conditions": "JHH-DIPG-1 glioma viability, CellTiter-Glo ATP luminescence"}, "[3]": {"test": "growth inhibition of DIPG cells – cell-based, MIPE5.0 library, qHTS (AID 1347068; cut-off not given, nearly all actives have IC50 up to about 30 µM;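 for IC50: cells exposed to compound for 48 hours before viability readout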)", "conditions": "SU-DIPG-XXV viability"}, "[4]": {"test": "growth inhibition, single agent or in combination, cell-based, chromothripsis tumors, cisplatin or BGB combos (AID 1671449);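 note: cells exposed for 96 hours; 0% = vehicle DMSO and 100% = killing by high DMSO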", "conditions": "LFS_MB_P medulloblastoma cells"}, "[5]": {"test": "growth inhibition, single agent and combos, cell-based, chromothripsis tumors, cisplatin or BGB combos (AID 1671450);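 note: cells exposed to compound for four days; 0% = vehicle DMSO and 100% = cell killing by high DMSO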", "conditions": "HDN33 neuroblastoma cells, stronger effect = higher value"}, "[6]": {"test": "growth inhibition, single agents and combos, ICB984, cell-based, cisplatin or BGB combos, synergistic combos for chromothripsis tumors (AID 1671451; call rule not given here;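 note: cells exposed for 96 hours before readout; 0% = vehicle DMSO and 100% = killing by high DMSO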)", "conditions": "ICB984 medulloblastoma cells, drug combinations, stronger effect = higher value"}, "[7]": {"test": "growth inhibition, single agents and combos, LFS_MB_1R, cell-based, cisplatin or BGB combos, synergistic combos for chromothripsis tumors (AID 1671452);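 note: cells exposed for 96 hours before readout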", "conditions": "LFS_MB_1R medulloblastoma cells, stronger effect = higher value"}, "[8]": {"test": "growth inhibition, single agents and combos, HTB85, cell-based, BGB or cisplatin IC20 combos, synergistic combos for chromothripsis tumors (AID 1671453);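 note: cells exposed for 96 hours before readout; 0% = vehicle DMSO and 100% = high DMSO killing control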", "conditions": "HTB85 osteosarcoma cells, drug combinations, stronger effect = higher value"}, "[9]": {"test": "growth inhibition, single agents and combos, CRL2098, cell-based, BGB or cisplatin IC20 combos, synergistic combos for chromothripsis tumors (AID 1671454);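 note: cells exposed for 96 h before readout; 0% = vehicle DMSO and 100% = killing by high DMSO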", "conditions": "CRL2098 osteosarcoma cells, drug combinations, stronger effect = higher value"}, "[10]": {"test": "growth inhibition, single agents and combos, HD-MB03, cell-based, BGB or cisplatin IC20 combos, synergistic combos for chromothripsis tumors (AID 1671455; in the data active = inhibition above about 83%;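 note: 0% = vehicle DMSO and 100% = high DMSO as cytotoxic control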)", "conditions": "HD-MB03 medulloblastoma cells, stronger effect = higher value"}, "[11]": {"test": "growth inhibition, single agents and combos, UWB1.289, cell-based, BGB or cisplatin combos, synergistic combos for chromothripsis tumors (AID 1671456);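 note: cells exposed to compound for four days; 0% = vehicle DMSO and 100% = killing by high DMSO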", "conditions": "UWB1.289 ovarian carcinoma cells, stronger effect = higher value"}, "[12]": {"test": "growth inhibition, single agents and combos, LFS_MB_2R, cell-based, cisplatin combos, synergistic combos for chromothripsis tumors (AID 1671457);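 note: cells exposed to compound for four days before readout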", "conditions": "LFS_MB_2R medulloblastoma cells, stronger effect = higher value"}, "[13]": {"test": "growth inhibition, MDA-MB-436, cell-based, BGB or cisplatin combos, synergistic combos for chromothripsis tumors (AID 1671458; call rule not given here;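 note: cells exposed for 96 hours; 0% = vehicle DMSO and 100% = killing by high DMSO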)", "conditions": "MDA-MB-436 breast carcinoma growth inhibition, drug combinations, stronger effect = higher value"}, "[14]": {"test": "UWB1.289_BRCA1 ovarian cancer growth, cell-based, BGB or cisplatin combinations (AID 1671459)", "conditions": "UWB1.289 BRCA1 ovarian carcinoma, drug combinations, stronger effect = higher value"}, "[15]": {"test": "drug combination toxicity in non-malignant astrocytes – cell-based, BGB or cisplatin IC20 combos, cytotoxicity control for chromothriptic childhood tumor combination screen (AID 1671460);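 note: cells exposed to compounds for 96 hours before viability readout; 0% = vehicle and 100% = killing control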", "conditions": "Human astrocytes, viability inhibition, drug combinations, at 0.5 µM, stronger effect = higher value"}, "[16]": {"test": "BT084 cell growth, single and combined drugs, ICGC_MB145, cisplatin and BGB IC40 combos (AID 1671461);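 note: cells exposed to drugs for 96 hours; 0% = vehicle DMSO and 100% = high DMSO full killing control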", "conditions": "BT084 medulloblastoma cells, drug combinations, stronger effect = higher value"}, "[17]": {"test": "RCMB18 cell growth, single agent and combined, cisplatin and BGB IC40 combos (AID 1671462);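 note: cells exposed to compound for four days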", "conditions": "RCMB18 medulloblastoma cells, stronger effect = higher value"}, "[18]": {"test": "CRL1545 cell growth, single agent and combined, cisplatin and BGB IC20 combos (AID 1671464);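 note: cells exposed to compound for 96 hours before readout; 0% = vehicle DMSO and 100% = high DMSO killing control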", "conditions": "CRL1545 osteosarcoma cells, stronger effect = higher value"}, "[19]": {"conditions": "measured here: combination with BGB IC40, at 0.05 µM"}, "[20]": {"conditions": "measured here: with BGB IC20 combination, at 0.5 µM"}, "[21]": {"conditions": "measured here: with cisplatin IC20 combination, at 0.5 µM"}, "[22]": {"conditions": "measured here: combination with cisplatin, at 0.5 µM"}, "[23]": {"conditions": "measured here: combination with cisplatin, at 5 µM"}}, "note": "“And” between values parts separate entries of the source, which are not always exact repeats. Equal values may be shown once. Results filed as inconclusive are left out. The source made the active and inactive calls. Cut-off read from the data, not from the text of the source, unless noted: active = inhibition above about 80%; inactive = the rest."}
{"smiles": "Nc1ccc(F)cc1NC(=O)c1ccc(CNC(=O)/C=C/c2cccnc2)cc1", "values": [{"measurement": "AC50", "setting": "[1]", "value": "5.9 µM (active)"}, {"measurement": "AC50", "setting": "[2]", "value": "9.34 µM (active)"}, {"measurement": "IC50", "setting": "[3]", "value": "16.6 µM (active)"}, {"measurement": "inhibition", "setting": "[4]; at 0.5 µM, stronger effect = higher value", "value": "-9.27% (inactive) and 17.5% (inactive)"}, {"measurement": "inhibition", "setting": "[4]; measured here: combination with BGB IC20, at 0.005 µM", "value": "-31.2% and 6.89%"}, {"measurement": "inhibition", "setting": "[4]; measured here: combination with BGB IC40, at 0.005 µM", "value": "-55.6% and -31.5%"}, {"measurement": "inhibition", "setting": "[4]; [19]", "value": "-32.7% and -5.83%"}, {"measurement": "inhibition", "setting": "[4]; measured here: combination with cisplatin, at 0.5 µM, stronger effect = higher value", "value": "16% and 62.9%"}, {"measurement": "inhibition", "setting": "[4]; measured here: combination with cisplatin, at 5 µM, stronger effect = higher value", "value": "108% and 116%"}, {"measurement": "inhibition", "setting": "[5]; BGB combo, at 5 µM", "value": 80.7, "unit": "%"}, {"measurement": "inhibition", "setting": "[5]; at 0.5 µM", "value": "12.4% (inactive) and 12.7% (inactive)"}, {"measurement": "inhibition", "setting": "[5]; cisplatin combo, at 5 µM", "value": "80.6% and 84.9%"}, {"measurement": "inhibition", "setting": "[5]; [20]", "value": "1.48% and 7.37%"}, {"measurement": "inhibition", "setting": "[5]; [21]", "value": "26.1% and 17.9%"}, {"measurement": "inhibition", "setting": "[5]; single agent, at 5 µM", "value": "78.9% and 79.8%"}, {"measurement": "inhibition", "setting": "[6]; BGB IC20 combo, at 0.005 µM", "value": "6.31% and 11.4%"}, {"measurement": "inhibition", "setting": "[6]; BGB IC40 combo, at 0.005 µM", "value": "6.94% and 2.58%"}, {"measurement": "inhibition", "setting": "[6]; BGB IC40 combo, at 0.05 µM", "value": "84.2% and 81%"}, {"measurement": "inhibition", "setting": "[6]; at 0.5 µM", "value": "-12.1% (inactive) and -33.8% (inactive)"}, {"measurement": "inhibition", "setting": "[6]; cisplatin combo, at 0.05 µM", "value": "83.9% and 80.3%"}, {"measurement": "inhibition", "setting": "[6]; cisplatin combo, at 0.5 µM", "value": "-1.65% and -31.4%"}, {"measurement": "inhibition", "setting": "[6]; cisplatin combo, at 5 µM", "value": "-26.1% and -13.8%"}, {"measurement": "inhibition", "setting": "[6]; measured here: 5 uM single agent, at 5 µM", "value": "-14% and -9.96%"}, {"measurement": "inhibition", "setting": "[7]; at 0.5 µM", "value": "30% (inactive) and 36% (inactive)"}, {"measurement": "inhibition", "setting": "[7]; [19]", "value": "-28.7% and -30.1%"}, {"measurement": "inhibition", "setting": "[7]; [22]", "value": "65% and 50%"}, {"measurement": "inhibition", "setting": "[7]; [23]", "value": "97% and 96%"}, {"measurement": "inhibition", "setting": "[8]; at 0.5 µM", "value": "21% (inactive) and 24% (inactive)"}, {"measurement": "inhibition", "setting": "[8]; measured here: with BGB IC20, at 0.5 µM", "value": "43.2% and 13.5%"}, {"measurement": "inhibition", "setting": "[8]; measured here: with BGB IC20, at 5 µM", "value": "97.2% and 95.3%"}, {"measurement": "inhibition", "setting": "[8]; measured here: with cisplatin IC20, at 0.5 µM", "value": "15.4% and 37.9%"}, {"measurement": "inhibition", "setting": "[8]; measured here: with cisplatin IC20, at 5 µM", "value": "97.9% and 96.5%"}, {"measurement": "inhibition", "setting": "[8]; single agent, at 5 µM", "value": "91.8% and 89.6%"}, {"measurement": "inhibition", "setting": "[9]; at 0.5 µM", "value": "-40.8% (inactive) and -34.5% (inactive)"}, {"measurement": "inhibition", "setting": "[9]; measured here: combination with BGB at IC20, at 0.5 µM", "value": "-53.4% and -17.4%"}, {"measurement": "inhibition", "setting": "[9]; measured here: combination with cisplatin at IC20, at 0.5 µM", "value": "-22.2% and -51.8%"}, {"measurement": "inhibition", "setting": "[10]; at 0.5 µM", "value": "19.9% (inactive) and 36% (inactive)"}, {"measurement": "inhibition", "setting": "[10]; measured here: combo with BGB at IC20, at 0.5 µM", "value": "24.3% and 36.2%"}, {"measurement": "inhibition", "setting": "[10]; measured here: combo with cisplatin at IC20, at 0.5 µM", "value": "28.3% and 50.6%"}, {"measurement": "inhibition", "setting": "[11]; at 0.5 µM", "value": "6.29% (inactive) and 20.9% (inactive)"}, {"measurement": "inhibition", "setting": "[11]; measured here: inhibition with BGB combination, at 0.05 µM", "value": "-10.5% and -21.7%"}, {"measurement": "inhibition", "setting": "[11]; measured here: inhibition with cisplatin combination, at 0.05 µM", "value": "-34.6% and -15.2%"}, {"measurement": "inhibition", "setting": "[12]; at 0.5 µM", "value": "19.4% (inactive) and 17.9% (inactive)"}, {"measurement": "inhibition", "setting": "[12]; [22]", "value": "42.4% and 41%"}, {"measurement": "inhibition", "setting": "[12]; [23]", "value": "91.1% and 92.2%"}, {"measurement": "inhibition", "setting": "[13]; at 0.5 µM", "value": "-0.59% (inactive) and 2.18% (inactive)"}, {"measurement": "inhibition", "setting": "[13]; measured here: BGB combination, at 0.5 µM", "value": "-5.08% and -6.18%"}, {"measurement": "inhibition", "setting": "[13]; measured here: BGB combination, at 5 µM", "value": "27.2% and 23.4%"}, {"measurement": "inhibition", "setting": "[13]; measured here: cisplatin combination, at 0.5 µM", "value": "-7.52% and 1.65%"}, {"measurement": "inhibition", "setting": "[13]; measured here: cisplatin combination, at 5 µM", "value": "37.2% and 38.6%"}, {"measurement": "inhibition", "setting": "[14]; BGB combination, concentration series, at 5 µM", "value": "85.3% and 82.2%"}, {"measurement": "inhibition", "setting": "[14]; at 0.5 µM", "value": "1.02% (inactive) and 1.89% (inactive)"}, {"measurement": "inhibition", "setting": "[14]; cisplatin combination, concentration series, at 5 µM", "value": "98.1% and 92.9%"}, {"measurement": "inhibition", "setting": "[15]", "value": "-0.32% (inactive) and -2.77% (inactive)"}, {"measurement": "inhibition", "setting": "[15]; measured here: combo with BGB IC20", "value": "-0.373% and -1.39%"}, {"measurement": "inhibition", "setting": "[15]; measured here: combo with cisplatin IC20", "value": "-8.73% and -1.18%"}, {"measurement": "inhibition", "setting": "[16]; at 0.5 µM", "value": "39.6% (inactive) and 45% (inactive)"}, {"measurement": "inhibition", "setting": "[16]; cisplatin combination, at 0.5 µM", "value": "58.4% and 61.5%"}, {"measurement": "inhibition", "setting": "[16]; cisplatin combination, at 5 µM", "value": "87.7% and 92.4%"}, {"measurement": "inhibition", "setting": "[16]; measured here: BGB IC40 combination 0.05 uM, at 0.05 µM", "value": "-24% and -23.6%"}, {"measurement": "inhibition", "setting": "[16]; single agent, at 5 µM", "value": "65.3% and 57.1%"}, {"measurement": "inhibition", "setting": "[17]; at 0.5 µM", "value": "43.9% (inactive) and 41.5% (inactive)"}, {"measurement": "inhibition", "setting": "[17]; cisplatin combo, at 5 µM", "value": "93.2% and 98.3%"}, {"measurement": "inhibition", "setting": "[17]; measured here: BGB IC40 combination, at 0.05 µM", "value": "-7.17% and -21.6%"}, {"measurement": "inhibition", "setting": "[17]; [22]", "value": "52.2% and 77.9%"}, {"measurement": "inhibition", "setting": "[17]; single agent, at 5 µM", "value": "82.6% and 79%"}, {"measurement": "inhibition", "setting": "[18]; at 0.5 µM", "value": "45.6% (inactive) and 32.9% (inactive)"}, {"measurement": "inhibition", "setting": "[18]; [20]", "value": "25.5% and 27%"}, {"measurement": "inhibition", "setting": "[18]; [21]", "value": "54.9% and 35.9%"}, {"measurement": "inhibition", "setting": "[18]; single agent, at 0.05 µM", "value": "-31.6% and 15.5%"}, {"measurement": "inhibition", "setting": "[18]; single agent, at 5 µM", "value": "32.4% and 21.9%"}]}
{"smiles": "CCc1cc2c(cc1N1CCC(N3CCOCC3)CC1)C(C)(C)c1[nH]c3cc(C#N)ccc3c1C2=O", "values": [{"measurement": "AC50", "setting": "[1]", "value": "2.04 µM (active)"}, {"measurement": "outcome", "setting": "[3]", "value": "inactive"}]}
